Percent Effect data for eleven compounds are collected here from ChEMBL document CHEMBL3988442, “University of Dundee, Small-Polar-MMV Screening Library” (2021).

Molecules are shown by their SMILES. For some of these results: Potency and affinity values are given separately.

Holding throughout (parameters): scale not given: direction of the effect not stated beside the values
Assay [1] has as its target Protein translocase subunit SecA (Escherichia coli (strain K12)) (UniProt P10408). Put plainly: Assay to Identify E. coli SecA ATPase Inhibitors. Particulars: 30 µM. The class given is functional.
Assay [2] concerns the target T1, Ubiquitin-activating enzyme e1, putative (Leishmania donovani (strain BPK282A1)) (UniProt E9BSI1).
T1 sequence (whole entry): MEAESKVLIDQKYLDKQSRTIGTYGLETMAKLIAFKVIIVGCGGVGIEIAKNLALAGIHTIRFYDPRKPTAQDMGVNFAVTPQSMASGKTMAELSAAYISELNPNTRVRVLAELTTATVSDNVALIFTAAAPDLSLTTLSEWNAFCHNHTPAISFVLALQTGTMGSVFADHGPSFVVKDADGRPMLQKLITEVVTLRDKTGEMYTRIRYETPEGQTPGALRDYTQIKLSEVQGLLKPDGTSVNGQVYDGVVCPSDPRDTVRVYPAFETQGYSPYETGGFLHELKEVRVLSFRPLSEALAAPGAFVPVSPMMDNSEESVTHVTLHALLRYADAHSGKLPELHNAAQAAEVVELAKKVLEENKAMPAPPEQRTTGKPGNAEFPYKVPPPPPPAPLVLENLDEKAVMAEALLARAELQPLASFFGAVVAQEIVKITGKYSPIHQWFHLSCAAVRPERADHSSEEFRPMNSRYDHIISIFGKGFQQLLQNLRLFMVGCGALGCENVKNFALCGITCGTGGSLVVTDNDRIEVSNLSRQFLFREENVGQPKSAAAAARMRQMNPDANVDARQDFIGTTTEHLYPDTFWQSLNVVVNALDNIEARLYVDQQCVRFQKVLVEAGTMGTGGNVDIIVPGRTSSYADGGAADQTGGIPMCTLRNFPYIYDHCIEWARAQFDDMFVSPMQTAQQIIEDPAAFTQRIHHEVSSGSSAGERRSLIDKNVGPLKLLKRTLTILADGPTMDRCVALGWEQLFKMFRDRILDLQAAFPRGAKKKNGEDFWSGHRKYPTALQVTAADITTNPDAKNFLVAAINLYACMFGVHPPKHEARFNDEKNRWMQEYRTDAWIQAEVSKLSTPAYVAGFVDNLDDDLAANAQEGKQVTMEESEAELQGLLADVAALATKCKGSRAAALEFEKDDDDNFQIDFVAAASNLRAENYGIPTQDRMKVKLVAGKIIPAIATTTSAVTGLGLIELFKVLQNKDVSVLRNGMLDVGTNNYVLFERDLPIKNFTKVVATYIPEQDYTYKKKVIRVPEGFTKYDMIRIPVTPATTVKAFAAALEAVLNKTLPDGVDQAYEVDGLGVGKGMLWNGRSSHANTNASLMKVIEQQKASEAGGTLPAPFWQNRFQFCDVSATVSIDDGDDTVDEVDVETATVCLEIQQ
Put plainly: Leishmania donovani Ubiquitin Activating Enzyme (LdE1). Format: functional. The conditions noted are these: 30 µM.

In assay [3] the target is AMP-activated protein kinase, AMPK (Homo sapiens) (UniProt P54646+O43741+P54619+Q9UGJ0+Q9Y478+Q13131+Q9UGI9). Put plainly: AMP-dependent Kinase enzyme assay. An in vitro enzyme assay that detects ADP turnover that is directly proportional to AMPK activity. This uses naive AMPK that is activated during the assay with MK-8722. Format: functional. Particulars: 30 µM.
The target of assay [4] is Sialic acid-binding Ig-like lectin 9 (Homo sapiens) (UniProt Q9Y336). Description: Hs-Siglec9 ALPHAscreen SOP 20170721. The conditions noted are these: 10 µM. In general terms: In Alpha technology, singlet oxygen from a donor bead excites a nearby acceptor bead.
Sequence of Sialic acid-binding Ig-like lectin 9 (Homo sapiens) (Q9Y336 whole entry): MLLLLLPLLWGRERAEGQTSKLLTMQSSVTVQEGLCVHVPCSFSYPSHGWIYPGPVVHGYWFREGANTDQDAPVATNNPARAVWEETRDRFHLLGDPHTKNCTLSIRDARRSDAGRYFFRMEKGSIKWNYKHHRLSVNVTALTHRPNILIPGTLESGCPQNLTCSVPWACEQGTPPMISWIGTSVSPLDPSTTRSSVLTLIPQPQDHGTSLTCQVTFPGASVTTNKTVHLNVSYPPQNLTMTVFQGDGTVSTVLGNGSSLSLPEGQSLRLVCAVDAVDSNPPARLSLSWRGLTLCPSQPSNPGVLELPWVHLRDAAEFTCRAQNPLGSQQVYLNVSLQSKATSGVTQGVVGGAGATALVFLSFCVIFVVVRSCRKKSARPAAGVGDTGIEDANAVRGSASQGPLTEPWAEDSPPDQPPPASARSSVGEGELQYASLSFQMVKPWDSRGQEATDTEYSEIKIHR
Assay [5] deals with Trypanosoma cruzi. Put plainly: Trypanosoma cruzi phosphomannomutase and mannose-1-phosphate guanylyltransferase assay. The class given is functional. The conditions noted are these: 10 µM.
The target of assay [6] is T2, Arginase-2, mitochondrial (Homo sapiens) (UniProt P78540).
T2 sequence (whole entry): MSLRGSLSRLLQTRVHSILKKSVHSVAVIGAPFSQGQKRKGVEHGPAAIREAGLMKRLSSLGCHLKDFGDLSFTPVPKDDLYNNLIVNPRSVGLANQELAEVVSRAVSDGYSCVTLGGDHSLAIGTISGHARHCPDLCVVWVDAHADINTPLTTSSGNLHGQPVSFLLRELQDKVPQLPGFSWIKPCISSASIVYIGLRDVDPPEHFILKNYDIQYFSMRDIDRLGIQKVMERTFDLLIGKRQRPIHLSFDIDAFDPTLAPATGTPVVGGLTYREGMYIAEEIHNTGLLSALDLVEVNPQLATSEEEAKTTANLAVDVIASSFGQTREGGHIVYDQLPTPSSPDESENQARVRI
Put plainly: in vitro enzyme assay to detect the production of urea directly proportional to the activity of Arginase II. Also: in the data most compounds retested in dose-response had high values. The class given is functional. Particulars: 33.3 µM.

Assay [7] has as its target T3, Proteasome subunit beta (Trypanosoma cruzi) (UniProt O96673).
T3 sequence (whole entry): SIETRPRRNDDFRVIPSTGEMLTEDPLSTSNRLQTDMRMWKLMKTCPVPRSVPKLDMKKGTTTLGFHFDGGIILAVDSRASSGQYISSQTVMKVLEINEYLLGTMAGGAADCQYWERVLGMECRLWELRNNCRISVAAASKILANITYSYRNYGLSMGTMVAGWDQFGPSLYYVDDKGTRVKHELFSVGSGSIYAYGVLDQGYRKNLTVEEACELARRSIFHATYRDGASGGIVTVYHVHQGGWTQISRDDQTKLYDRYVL
Put plainly: Trypanosoma cruzi proteasome chymotrypsin-like activity (TcProtChymo) assay. Also: in the data most compounds retested in dose-response had high values. The class given is functional. Particulars: 9.37 µM.

Assay [8] is filed under the species Homo sapiens. Description: To identify inhibition of the IFN signalling (Jak-Stat) pathway via expression of an eGFP reporter gene under the control of an IFN-stimulated response element (ISRE) containing MxA promoter. The conditions noted are these: 30 µM. The class given is functional. On the technique in general: In a reporter assay the amount or activity of a reporter protein is the signal.

In assay [9] the target is T4, Tyrosyl-tRNA synthetase, putative (Trypanosoma cruzi (strain CL Brener)) (UniProt Q4DSP6).
T4 sequence (whole entry): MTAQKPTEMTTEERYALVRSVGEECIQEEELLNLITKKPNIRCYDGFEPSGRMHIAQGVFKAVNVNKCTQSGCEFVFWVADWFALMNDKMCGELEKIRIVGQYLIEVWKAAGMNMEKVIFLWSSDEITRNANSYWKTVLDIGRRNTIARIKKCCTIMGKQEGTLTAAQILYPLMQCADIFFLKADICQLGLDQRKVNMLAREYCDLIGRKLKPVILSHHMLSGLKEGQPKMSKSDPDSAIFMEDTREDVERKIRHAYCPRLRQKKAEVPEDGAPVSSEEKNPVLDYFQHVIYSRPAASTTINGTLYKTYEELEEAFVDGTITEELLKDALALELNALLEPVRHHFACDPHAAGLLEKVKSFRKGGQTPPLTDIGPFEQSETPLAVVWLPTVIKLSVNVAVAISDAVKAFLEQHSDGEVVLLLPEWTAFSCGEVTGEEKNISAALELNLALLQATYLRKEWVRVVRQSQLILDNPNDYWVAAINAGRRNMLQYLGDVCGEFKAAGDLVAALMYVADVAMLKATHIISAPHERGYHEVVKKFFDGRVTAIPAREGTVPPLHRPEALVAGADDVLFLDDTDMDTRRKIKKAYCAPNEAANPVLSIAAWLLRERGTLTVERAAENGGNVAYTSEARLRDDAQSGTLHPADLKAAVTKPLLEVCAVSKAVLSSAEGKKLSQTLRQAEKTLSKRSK
Description: Trypanosoma cruzi tyrosyl tRNA synthetase (TcYRS) _High Tyrosine SOP. Also: in the data most compounds retested in dose-response had high values. Format: functional. The conditions noted are these: 30 µM.

The target of assay [10] is T4, Tyrosyl-tRNA synthetase, putative (Trypanosoma cruzi (strain CL Brener)). Description: Trypanosoma cruzi tyrosyl tRNA synthetase (TcYRS) SOP. The class given is functional. The conditions noted are these: 30 µM.
Assay [11] has as its target Chromo domain-containing protein 1 (Saccharomyces cerevisiae (strain ATCC 204508 / S288c) (Baker's yeast)) (UniProt P32657). Put plainly: ScCHD-1 Enzyme Inhibition Assay. Also: in the data most compounds retested in dose-response had high values. The class given is functional. Particulars: 30 µM.

Sequence of Chromo domain-containing protein 1 (Saccharomyces cerevisiae (strain ATCC 204508 / S288c) (Baker's yeast)) (P32657 whole entry, the tested form may be a part): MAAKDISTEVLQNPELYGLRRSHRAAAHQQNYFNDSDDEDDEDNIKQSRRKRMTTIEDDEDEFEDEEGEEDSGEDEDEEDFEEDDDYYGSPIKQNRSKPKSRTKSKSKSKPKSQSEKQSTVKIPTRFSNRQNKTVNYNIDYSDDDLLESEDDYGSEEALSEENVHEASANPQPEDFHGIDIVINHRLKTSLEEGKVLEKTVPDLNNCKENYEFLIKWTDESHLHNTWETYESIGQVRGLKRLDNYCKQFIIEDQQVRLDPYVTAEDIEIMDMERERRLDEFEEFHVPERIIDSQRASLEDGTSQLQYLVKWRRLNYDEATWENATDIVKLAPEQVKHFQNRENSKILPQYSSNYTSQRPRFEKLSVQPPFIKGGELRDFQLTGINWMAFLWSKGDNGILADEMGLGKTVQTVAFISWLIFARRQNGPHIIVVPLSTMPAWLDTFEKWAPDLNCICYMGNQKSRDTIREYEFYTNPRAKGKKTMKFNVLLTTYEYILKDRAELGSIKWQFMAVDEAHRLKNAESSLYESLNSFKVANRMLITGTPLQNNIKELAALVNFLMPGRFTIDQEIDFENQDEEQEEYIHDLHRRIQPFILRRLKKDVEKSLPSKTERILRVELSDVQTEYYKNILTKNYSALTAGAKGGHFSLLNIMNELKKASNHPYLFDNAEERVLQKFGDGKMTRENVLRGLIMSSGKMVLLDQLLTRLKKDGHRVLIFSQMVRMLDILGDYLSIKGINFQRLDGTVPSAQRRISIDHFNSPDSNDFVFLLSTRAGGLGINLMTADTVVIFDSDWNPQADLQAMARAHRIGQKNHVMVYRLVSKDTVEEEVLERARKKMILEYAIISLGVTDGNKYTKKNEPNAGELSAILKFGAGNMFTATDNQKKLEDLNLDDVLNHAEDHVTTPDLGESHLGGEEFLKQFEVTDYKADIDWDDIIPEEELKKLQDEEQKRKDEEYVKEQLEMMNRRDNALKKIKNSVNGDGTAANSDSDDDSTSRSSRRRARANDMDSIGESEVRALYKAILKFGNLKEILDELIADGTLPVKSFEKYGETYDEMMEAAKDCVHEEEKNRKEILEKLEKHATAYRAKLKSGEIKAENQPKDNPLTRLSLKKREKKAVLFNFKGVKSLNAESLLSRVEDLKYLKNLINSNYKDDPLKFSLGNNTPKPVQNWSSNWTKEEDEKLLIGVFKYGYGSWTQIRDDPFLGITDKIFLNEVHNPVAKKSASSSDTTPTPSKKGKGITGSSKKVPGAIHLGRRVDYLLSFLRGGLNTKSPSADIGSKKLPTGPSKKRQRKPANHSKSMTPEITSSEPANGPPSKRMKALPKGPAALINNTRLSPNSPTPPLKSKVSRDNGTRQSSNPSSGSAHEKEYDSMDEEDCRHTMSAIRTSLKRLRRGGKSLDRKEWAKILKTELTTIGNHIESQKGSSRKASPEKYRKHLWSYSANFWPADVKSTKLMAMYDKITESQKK
Sequence of Protein translocase subunit SecA (Escherichia coli (strain K12)) (P10408 whole entry): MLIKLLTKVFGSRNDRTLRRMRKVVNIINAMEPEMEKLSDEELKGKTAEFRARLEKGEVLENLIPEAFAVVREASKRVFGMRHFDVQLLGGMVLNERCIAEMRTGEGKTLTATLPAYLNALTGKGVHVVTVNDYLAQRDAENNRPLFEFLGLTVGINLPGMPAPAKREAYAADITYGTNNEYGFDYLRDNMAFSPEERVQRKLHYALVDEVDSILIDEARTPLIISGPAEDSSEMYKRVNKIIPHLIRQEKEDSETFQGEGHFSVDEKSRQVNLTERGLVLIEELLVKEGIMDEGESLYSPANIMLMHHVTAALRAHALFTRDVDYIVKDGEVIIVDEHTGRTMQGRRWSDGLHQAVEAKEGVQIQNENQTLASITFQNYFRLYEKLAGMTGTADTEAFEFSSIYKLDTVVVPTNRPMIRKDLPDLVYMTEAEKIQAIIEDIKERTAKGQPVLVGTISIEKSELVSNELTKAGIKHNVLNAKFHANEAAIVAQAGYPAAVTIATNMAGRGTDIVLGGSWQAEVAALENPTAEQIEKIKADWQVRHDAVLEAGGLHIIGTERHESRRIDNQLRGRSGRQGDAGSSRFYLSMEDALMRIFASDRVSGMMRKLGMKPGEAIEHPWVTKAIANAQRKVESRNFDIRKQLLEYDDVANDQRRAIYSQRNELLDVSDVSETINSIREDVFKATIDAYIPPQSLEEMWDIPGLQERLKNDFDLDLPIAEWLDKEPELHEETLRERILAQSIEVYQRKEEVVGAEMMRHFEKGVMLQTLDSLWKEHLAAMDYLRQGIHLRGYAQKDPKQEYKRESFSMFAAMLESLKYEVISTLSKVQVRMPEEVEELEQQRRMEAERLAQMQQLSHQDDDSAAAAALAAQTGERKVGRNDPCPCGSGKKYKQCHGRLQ

As for `O=C1CC(c2ccc(C(=O)O)cc2)c2ncn(-c3cccc(F)c3)c2N1` (stereo unspecified), the Percent Effect in assay [1] was -3.41%; in [2], 9.33%; in assay [3], -61.2%; in [4], -4.05%; in assay [5], -4.13%; in assay [6], 7.57%. Besides, the Percent Effect is 13.3% in assay [7]; -9.89% in assay [8]; 10.6% in assay [9]; 15.4% in assay [10]; -7.23% in assay [11].
As for `CCc1nnc(CNCC2CCN(CC(O)c3ccccc3)CC2)o1` (stereo unspecified), the Percent Effect was -4.81% in assay [1]; 19% in assay [2]; -3.87% in [3]; -2.88% in [4]; -2.15% in [5]; -7.1% in assay [6]. Moreover, the Percent Effect in assay [7] was 11.5%; in assay [8], 14%; in assay [9], -2.08%; in assay [10] it was 12.7%; in [11], -30.3%.
As to `COCCOc1ncccc1C(=O)Nc1ccc(-n2cncn2)c(F)c1`, the Percent Effect in [1] was -2.86%; in assay [2], 10.5%; in [3], 0.415%; in [4], 9.57%; in [5], 0%; in assay [6], 0%. For the same compound, the Percent Effect in assay [7] is 17.5%; in assay [8], -26.4%; in [9], 7.35%; in assay [10], 12.2%; in assay [11] it was -9.99%.
As for `CN(Cc1ccco1)C(=O)CN1CCCCC1Cn1cccn1` (stereo unspecified), the Percent Effect in [1] is 1.65%; in assay [2], 0%; in [3], 6.46%; in assay [4], -9.17%; in assay [5], -1.27%; in [6], -2.74%. Further, the Percent Effect was 17.1% in assay [7]; -30.8% in assay [8]; 4.76% in assay [9]; 9.41% in assay [10]; -9.28% in assay [11].
Take `O=C(NCCN1CCC(c2cccs2)CC1)Nc1cccs1`: the Percent Effect is -5.82% in assay [1]; 0% in [2]; -3.98% in assay [3]; 20.2% in [4]; 4.7% in [5]; 1.36% in assay [6]. Besides, the Percent Effect in assay [7] is 14.6%; in [8], 10.4%; in [9] it was 12.9%; in [10] it was 17.5%; in [11], -2.26%.
Take `CCCN1CCN(C(=O)c2cnccn2)[C@H]2CS(=O)(=O)C[C@H]21`: the Percent Effect in assay [1] is -2.77%; in assay [2], 2.7%; in assay [3], -5.74%; in [4], 30.7%; in [5], 3.86%; in [6] it was 2.38%. Further, the Percent Effect was 2.93% in [7]; 6.26% in assay [8]; 4.76% in [9]; 12.2% in [10]; -5.99% in [11].
Consider `CC(C)n1ncc2cc(NC(=O)N3CCC(N4CCCC4)C3)cnc21` (stereo unspecified), for which the Percent Effect was -1.2% in assay [1]; -5.41% in assay [2]; -12.5% in assay [3]; 7.73% in [4]; 4.74% in [5]; -5.73% in [6]. For the same compound, the Percent Effect is 12% in [7]; 3.87% in assay [8]; -7.92% in [9]; 23.2% in assay [10]; -5.17% in assay [11].
For `Cc1cc(CN(C)C(=O)C2CCCN(C(=O)c3cccs3)C2)no1` (stereo unspecified), the Percent Effect in [1] was -3.6%; in assay [2] it was 10.4%; in [3], 1.53%; in assay [4], 10.4%; in [5], 3.64%; in assay [6] it was -9.65%. The Percent Effect in [7] is 15.5%; in assay [8], -5.21%; in assay [9], 5.38%; in assay [10] it was 16.1%; in assay [11], -2.24%.
As to `CCc1cnc(N)nc1NCCN1CCCCC1`, the Percent Effect was -4.23% in assay [1]; 13% in assay [2]; 1.45% in assay [3]; 11.9% in assay [4]; 6.59% in assay [5]; 2.76% in assay [6]. For the same compound, the Percent Effect in assay [7] was 7.16%; in assay [8] it was 4.63%; in assay [9] it was 7.53%; in assay [10] it was 16.1%; in assay [11], -7.73%.
Take `CC(C)(C)c1nnc(CN2CCN(S(C)(=O)=O)CC2)o1`: the Percent Effect in [1] is -2.63%; in [2], 13.5%; in assay [3] it was -2.69%; in assay [4], 19.5%; in assay [5] it was 3.48%; in assay [6], 1.43%. Besides, the Percent Effect in assay [7] is 12.1%; in assay [8], 5.81%; in assay [9], 2.65%; in assay [10], 12.2%; in assay [11], -3.73%.
In the case of `CC(C)CNC(=O)NC(=O)CNc1ccccc1SCC(C)C#N` (stereo unspecified), the Percent Effect in [1] is -5.8%; in [2] it was 11%; in [3], 6%; in assay [4], 16.8%; in [5] it was 1.37%; in assay [6] it was 6.82%. In addition, the Percent Effect in assay [7] is 9.41%; in [8], 11.3%; in assay [9], 0%; in assay [10], 12.5%; in assay [11] it was -5.23%.
